# FBW7 activator – FBW7 E3 ligase activators, primary screen, biochemical, AlphaScreen, human; AlphaScreen FBW7–phospho-cyclin E peptide binding, activator screen; normalized activity (activation), % at 26.1 µM; hit rate 0.13% among 650,000; AID 1259310, 2017; F-box/WD repeat-containing protein 7 (Homo sapiens), Q969H0; in the data active = normalized activity above about 1.9%;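 also: purified mutant Fbw7 with reduced substrate affinity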
# GPR151 activ – activators of human GPR151, primary screen, cell-based, PathHunter beta-arrestin, luminescence; hit rate 1% among 650,000; activation, % at 11.2 µM; PathHunter beta-arrestin GPR151 cells; G-protein coupled receptor 151 (Homo sapiens), Q8TDV0; in the data active = activation above about 4.9%;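 also: 0% = median of compound wells and 100% = cells with positive control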
# MITF inh – MITF inhibitors, primary screen, biochemical, AlphaScreen, human; hit rate 0.91% among 650,000; inhibition, % at 2.6 µM; AID 1259374, 2018; AlphaScreen MITF homodimerization, bead proximity signal; Microphthalmia-associated transcription factor (Homo sapiens), O75030; in the data active = inhibition above about 50%;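 also: 0% = vehicle wells with protein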
# TEAD-YAP block – TEAD-YAP interaction inhibition, primary screen, TEAD-YAP interaction inhibitor project, luminescence, HEK-TIYL cells; TEAD-Gal4/YAP UAS-luciferase luminescence; inhibition, % at 9.12 µM; hit rate 1.4% among 640,000; in the data active = inhibition above about 32%;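 also: 0% = median of test compound wells and 100% = reference inhibitor wells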
# * = called active by the depositor. The list is not random: actives were taken first. Their share in the collection is about 3.5%.
SMILES,FBW7 activator,GPR151 activ,MITF inh,TEAD-YAP block
c1cc(Nc2nc(NC3CC3)c3ncn(-c4ccsc4)c3n2)ncn1,7.4*,0,7,-25
O=C(NCCOc1ccccc1)c1cccc(Nc2ccc(-n3ccnc3)cc2)n1,0,2,11,61*
OC1CCC(Nc2nc(Nc3ccc(N4CCOCC4)cc3)c3ncn(-c4ccccc4)c3n2)CC1 (stereo unspecified),0,1,21,38*
CCN(CC)C(=O)C1CCCN(c2nc3ncnc(Nc4ccc(N5CCOCC5)cc4)c3[nH]2)C1 (stereo unspecified),0,-3,-4,44*
O=C(N/N=C/c1ccc(I)o1)c1ccc([N+](=O)[O-])cc1,0,2,-5,-11
CN=c1scc(-c2ccccc2F)n1/N=C/c1ccsc1,0,-8,16,99*
COc1ccc(N/N=C(\Cl)C(C)=O)cc1,1.9*,1,20,4
CCn1c2ccccc2c2cc(CN3CCCC(O)C3)ccc21 (stereo unspecified),0,0,25,3
COc1ccc(/C=C2/C(=O)ON=C2c2ccccc2)cc1OC,-1,2,65*,-26
c1ccc2[nH]c(CNc3nc(N4CCC(N5CCOCC5)CC4)nc4c3ncn4-c3ccsc3)nc2c1,0,0,4,54*
CCOc1ccc(OCC(=O)Nc2ccc(OC)cc2[N+](=O)[O-])cc1,0,-1,13,11
COc1cc(NC(=O)c2cnc(N3CCN(c4ccccn4)CC3)s2)cc(OC)c1OC,0,3,2,41*
COCCNC(=O)c1cn(C[C@@H]2CCCN(C(=O)c3cc(-c4ccccc4)no3)C2)nn1,1,-1,-2,10
COc1ccc(N2CCN(C(CNS(=O)(=O)c3ccc(OC)c(C)c3)c3ccco3)CC2)cc1 (stereo unspecified),0,0,68*,6
CC1(Cc2ccc(Cl)s2)C(=O)Nc2ccc(-c3cccnc3)cc21 (stereo unspecified),0,3,13,33*
OCCNc1nc(Nc2cnccn2)nc2c1ncn2-c1ccsc1,0,-2,-9,25
Cc1ccc(-n2c(O)c(C=Nc3ccc(S(N)(=O)=O)cc3)c3ccccc3c2=O)cc1C,0,-1,1,80*
CC(C)N(CCNc1nc(Nc2ccc(-n3ccnc3)cc2)nc2c1ncn2-c1ccccc1)C(C)C,0,2,8,34*
O=C(NCCOc1ccccc1)c1csc(Nc2ccc(-n3ccnc3)cc2)n1,0,2,15,45*
Cc1ccc(C(C)C)c(OCC(=O)Nc2ccc(C(=O)Nc3cccc4ccccc34)cc2)c1,0,1,12,60*
CCOc1ccc(S(=O)(=O)Nc2ccccc2OC)cc1,0,0,0,42*
O=C(CCc1ccccc1)Nc1ccc(S(=O)(=O)N2CCC(c3nc4ccccc4[nH]3)CC2)cc1,0,0,14,32*
CCN1CCN(C(c2cccs2)c2ccc3cccnc3c2O)CC1 (stereo unspecified),0,1,18,88*
Cc1cccc(Nc2ccc([N+](=O)[O-])cc2S(N)(=O)=O)c1,0,-2,9,36*
CCOC(=O)N1CCN(S(=O)(=O)c2cc(C(=O)Nc3ccc(Oc4ccccc4)cc3)ccc2F)CC1,0,-1,-1,22
SMILES,FBW7 activator,GPR151 activ,MITF inh,TEAD-YAP block
COc1ccc(NC(=O)c2cn(-c3ccccc3)nc2-c2ccc(Br)cc2)cc1,0,-2,9,-7
CCOCCCNC(=O)/C(C#N)=C/c1cc(OC)c(O)c([N+](=O)[O-])c1,0,-1,20,48*
CC(C)[C@@H](CO)Nc1ccnc2c(-c3ccoc3)cnn12,0,0,-3,-3
O=C(N=c1sn2c(c1[N+](=O)[O-])CCCCC2)c1ccccc1,0,-2,-2,84*
Cc1ccc(CNC(=O)C(=O)NCc2ccc(Cl)cc2)cc1,0,0,11,3
Nc1cccc(-c2ccc(C(=O)NCCCN3CCCC3=O)s2)c1,0,-2,-3,-6
CCOC(=O)c1cnc2c(OC)cccc2c1NCCCOC,0,1,8,19
Cc1cc(NC(=O)c2ccccc2Br)ccc1I,0,-1,3,-73
NS(=O)(=O)c1ccc(CCNC(=O)CCCn2c(SCc3cccc([N+](=O)[O-])c3)nc3ccsc3c2=O)cc1,0,0,-3,18
CCOC(=O)CNC(=O)c1ccc(OC)c(I)c1,0,2,13,-20
